Assay results taken from ChEMBL document CHEMBL3988442, “University of Dundee, Small-Polar-MMV Screening Library” (2021).
Among all 66,000 compounds or so, about 960 (1.5%) showed an effect of 50% or more. The sample as a whole holds a higher share of strong results than the screen did.

System: Trypanosoma brucei
Assay: Trypanosoma brucei 72 hour study
Format: functional, organism-based
Set-up: scale not given: in the data most compounds retested in dose-response had high values

## Cn1cc(CN2CCC3(CC2)NC(=O)CC3c2ccncc2)cn1.O=C(O)C(F)(F)F.O=C(O)C(F)(F)F (stereo not given)
30 µM, 30.03 µM
  Percent Effect: 47.38%

## COc1ccc(S(=O)(=O)N2CCOC(Cn3ccnc3)C2)cc1.Cc1ccc(S(=O)(=O)O)cc1 (stereo not given)
30.3 µM, […]
  Percent Effect: -20.84%

## CCc1ncc(C(=O)NCCN(C)S(C)(=O)=O)cn1
30 µM, 30.03 µM
  Percent Effect: 1.892%

## CN(CCNC(=O)c1cnc(-c2ccccc2)nc1)S(C)(=O)=O
30 µM, 30.03 µM
  Percent Effect: 23.88%

## CN(CCNC(=O)c1cnc(-c2ccncc2)nc1)S(C)(=O)=O
30 µM, 30.03 µM
  Percent Effect: 61.08%

## CN(C)C(=O)NCc1cc(=O)n2c(n1)CN(Cc1ccoc1)CCC2.O=C(O)C(F)(F)F
30 µM, 30.03 µM
  Percent Effect: -46.36%

## Cc1nc(CN(C)C2CCN(CCn3cc(C#N)cn3)C2)no1 (stereo not given)
30.3 µM, […]
  Percent Effect: -2.287%

## Cc1cccc(OCCC(=O)N(C)CC(C)C#N)c1C (stereo not given)
30 µM, 30.03 µM
  Percent Effect: 9.501%

## Cc1cccc(OCCC(=O)N(C)CCNS(C)(=O)=O)c1C
30 µM, 30.03 µM
  Percent Effect: 57.14%

## Cc1cccc(OCCC(=O)N(C)CCC#N)c1C
30 µM, 30.03 µM
  Percent Effect: 43.96%

## Cc1ccc(-n2cccn2)cc1S(=O)(=O)N1C[C@H](C2CC2)[C@@H](N)C1
30 µM, 30.03 µM
  Percent Effect: 17.94%

## Cc1ccc(-n2cccn2)cc1S(=O)(=O)N1C[C@@H]2CC[C@H](C1)N(C)C2
30 µM, 30.03 µM
  Percent Effect: 75.01%

## COc1ccc(-n2cccn2)cc1S(=O)(=O)N1C[C@H](C2CC2)[C@@H](N)C1
30 µM, 30.03 µM
  Percent Effect: 27.88%

## COc1ccc(N2Cc3nc(=O)n(C(C)C)n3C2=O)cc1
30 µM, 30.03 µM
  Percent Effect: -34%

## CCN1CC2(CC1=O)CN(Cc1ccncc1)CCN(C(=O)C(C)C)C2.O=C(O)C(F)(F)F.O=C(O)C(F)(F)F (stereo not given)
30 µM, 30.03 µM
  Percent Effect: -22.83%

## O=C(NCc1nnc2n1CCC2)N1CCC2(CCCCC2)CC1
30.3 µM, […]
  Percent Effect: -3.097%

## O=C(NCCc1nnc2n1CCCCC2)N1CCC2(CCCC2)CC1
30.3 µM, […]
  Percent Effect: 99.8%

## O=C(NCCc1nnc2n1CCC2)N1CCC2(CCCCC2)C1
30.3 µM, […]
  Percent Effect: -13.71%

## O=C(C1CCOCC1)N1CCc2ncc(CN3CCCC3)n2CC1.O=C(O)C(F)(F)F
30.3 µM, […]
  Percent Effect: -192.2%

## COc1cccc(-c2nc(C)c(C(=O)N[C@@H](CC(C)C)C(=O)O)s2)c1
30 µM, 30.03 µM
  Percent Effect: -38.77%

## CNC(=O)C(CC(C)C)NC(=O)c1cccc(-c2nc(C)cs2)c1 (stereo not given)
30.3 µM, […]
  Percent Effect: 71.45%

## CNC(=O)C(CC(C)C)NC(=O)c1cccc(-c2n[nH]c(C)n2)c1 (stereo not given)
30.3 µM, […]
  Percent Effect: -198.3%

## NC(=O)NCC(=O)N1C[C@H]2CC[C@@H]1CN(Cc1cscn1)C2
30 µM, 30.03 µM
  Percent Effect: -50.24%

## CN(C)[C@@H]1CCN(CC2CC2)[C@H]1Cc1cnn(C)c1.O=C(O)C(F)(F)F.O=C(O)C(F)(F)F
30.3 µM, […]
  Percent Effect: -399.8%

## O=c1[nH]c(-c2ccncc2)ncc1-c1ccnc(NC2CCCCC2)n1
30.3 µM, […]
  Percent Effect: -18.66%

## COc1ccc2[nH]cc(-c3ccnc(N4CCC(C)CC4)n3)c2c1
30.3 µM, […]
  Percent Effect: 23.49%

## COc1ccc2[nH]cc(-c3ccnc(NC4CCCC4)n3)c2c1
30.3 µM, […]
  Percent Effect: 82.65%

## COCCN1CCC2(CCC(=O)N2Cc2csc(C)n2)CC1.O=C(O)C(F)(F)F.O=C(O)C(F)(F)F
30.3 µM, […]
  Percent Effect: -13.8%

## CC(=O)N1[C@@H](C(=O)NCC2CC2)C[C@@H]2CN(Cc3nccs3)C[C@@H]21.O=C(O)C(F)(F)F
30.3 µM, […]
  Percent Effect: -16.07%

## COc1cc(C(=O)N(CCC#N)Cc2ccccn2)ccc1C
30 µM, 30.03 µM
  Percent Effect: 33.36%

## Cc1ccc(C(=O)N(CCC#N)Cc2ccccn2)cc1C
30 µM, 30.03 µM
  Percent Effect: 52.21%

## COc1cc(C(=O)N(CCC#N)Cc2ccccn2)cc(OC)c1C
30 µM, 30.03 µM
  Percent Effect: 4.832%

## Cc1cnn(C2CCCN(C(=O)c3ccc(-n4cccn4)nc3)C2)c1 (stereo not given)
30.3 µM, […]
  Percent Effect: -2.436%
10 mM, 10 mM as filed; unlikely as a test dose
  Percent Effect: -29.12%

## O=C(O)C(F)(F)F.O=C1CCCN1Cc1nnn2c1CN(c1cccnc1)CCC2
30.3 µM, […]
  Percent Effect: -14.81%

## Cc1ccc(CN2Cc3c(C(=O)N4CCCC4)nn(C)c3C2)s1.O=C(O)C(F)(F)F
30 µM, 30.03 µM
  Percent Effect: -54.81%

## CN(C)Cc1nnn2c1CN(Cc1cccnc1)CCC2.O=C(O)C(F)(F)F.O=C(O)C(F)(F)F.O=C(O)C(F)(F)F
30 µM, 30.03 µM
  Percent Effect: -10.93%

## Cc1cc(C)n(-c2ccccc2NC(=O)NCCCN(C)S(C)(=O)=O)n1
30 µM, 30.03 µM
  Percent Effect: -25.36%

## Cc1nn(-c2ncnc3[nH]cnc23)c2c1C(C(C)C)CC(=O)N2 (stereo not given)
30 µM, 30.03 µM
  Percent Effect: 16.15%

## Cc1nn(-c2ccccc2)c2c1C(c1ccc(C(=O)O)cc1)CC(=O)N2 (stereo not given)
30 µM, 30.03 µM
  Percent Effect: 16.38%

## Cc1nn(-c2ncnc3[nH]cnc23)c2c1C(CC(C)C)CC(=O)N2 (stereo not given)
30 µM, 30.03 µM
  Percent Effect: 53.52%

## CC(C)CC1SCC(=O)Nc2c1cnn2C(C)C (stereo not given)
30 µM, 30.03 µM
  Percent Effect: 38.7%

## Cc1ccc(-n2nc(C)c3c2NC(=O)CC3c2cnc(N)s2)cc1 (stereo not given)
30.3 µM, […]
  Percent Effect: 2.745%

## Cc1nn(-c2ncnc3[nH]cnc23)c2c1C(C(C)(C)C)CC(=O)N2 (stereo not given)
30 µM, 30.03 µM
  Percent Effect: 101.7%

## CC[C@@H](CO)Nc1cc(-c2cn[nH]c2)ncn1
30.3 µM, […]
  Percent Effect: -17.33%
